Data: PubChem BioAssay (NCI)
About 83,000 compounds went through this panel and 20% of them were active in at least one assay; those are over-represented in the sample as a whole.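 Cell lines were cultured in 96-well plates, exposed to a single compound concentration, and assessed for percent growth 48 hours later.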 Active and inactive are the calls of the source.

test system: U251 CNS; test: NCI-60 one-dose screen, 48 h (100 = growth as untreated, 0 = no growth, -100 = all killed); settings: 10 µM unless noted
Protocol: Growth inhibition of the U251 human tumor cell line is measured as a screen for anti-cancer activity. Cells are grown in 96 well plates and exposed to the test compound for 48 hours. Compounds are tested at a single concentration, which is 10^-5 M for most compounds. The reported endpoint is percent growth (GI% or GIPRCNT), where numbers from 0 - 100% represent growth inhibition, and numbers from -100% - 0 represent cell death. For example, a value of 40 represents 60% growth inhibition. A value of 0 means no net growth occurred over the course of the experiment. A value of -40 indicates 40% of cells at the beginning of the experiment died by the end of the experiment. A value of -100 means all cells are dead at the end of the experiment.
NCI-60 Human Tumor Cell Lines Screen was performed using the standard one-dose NCI protocol, which is described in more detail at https://dtp.cancer.gov/discovery_development/nci-60/default.htm.
Compounds with GIPRCNT values below 10 were considered active. Activity score was based on GIPRCNT using the following formula: […]
Score is 0 for GIPRCNT values of 100 or above, 50 for GIPRCNT values of 0, and 100 for GIPRCNT values of -100.

Structure (SMILES)	growth
CCC(=O)c1cc([N+](=O)[O-])c(Br)s1	93.4% (inactive)
CCCCCCCCCCCC[n+]1ccccc1 (tested in a mixture with another compound)	-24.1% (active)
O=C(c1ccccc1)c1ccc(O)c2ncccc12	28.4% (inactive)
OCCOSCCO	101% (inactive)
CCCCCCCCCCCC(=O)OC(C)C(=O)NCCCC (stereo not given)	93.7% (inactive)
S=c1[nH]c2cc(Cl)ccc2s1	101% (inactive)
Cc1cc(N/N=C/c2ccccn2)nc2ccccc12	4.92% (active)
CC(C)=C1C=C2CC[C@@H]3[C@](C)(CCC[C@@]3(C)C(=O)O)[C@H]2CC1	96.2% (inactive)
Fc1ccc(NCCS)cc1	97.9% (inactive)
COc1cc(/C=C2\SC(=S)N(/C=C/c3nc4ccccc4[nH]c3=O)C2=O)cc(OC)c1OC	81.8% (inactive)
O=C(C[P+](c1ccccc1)(c1ccccc1)c1ccccc1)c1ccccc1	96.7% (inactive)
COc1cc(NC(=O)C2=C(C)NC(C)=C(C(=O)Nc3cc(OC)c(Cl)cc3OC)C2c2cccc([N+](=O)[O-])c2)c(OC)cc1Cl	31.6% (inactive)
OC(Cc1cc(CC(O)(C(F)(F)F)C(F)(F)F)nc(CC(O)(C(F)(F)F)C(F)(F)F)c1)(C(F)(F)F)C(F)(F)F	-60.2% (active)
Cc1ccc(NC2=CC(=O)C(=O)c3ccccc32)cc1	15.4% (inactive)
CCOc1ccc(Nc2nc3c(s2)C(=O)c2ccccc2C3=O)cc1	78.9% (inactive)
COc1c(C)c2c(c(O)c1C/C=C(\C)CCC(=O)O)C(=O)OC2	18.3% (inactive)
Oc1ccc2ccccc2c1N=Nc1nccs1	4.79% (active)
COc1ccc(NC(=O)/C(=C/N2C(=O)/C(=C/c3ccc(OC)c(OC)c3)NC2=S)C(C)=O)cc1	57.3% (inactive)
CCCCCCCCCCCCCCCC[N+]1(C)CCCC1c1cccnc1 (stereo not given)	16.7% (inactive)
CC(C)N=C(N)/N=C(\N)Nc1ccc2ccc3ccccc3c2c1	-67.9% (active)

Structure (SMILES)	growth
CC(O)C(O)C(O)C(O)C(O)C(=O)NNc1ccccc1 (stereo not given)	97.6% (inactive)
CCC1CCCCN1C(=S)N/N=C(\C)c1ccccn1 (stereo not given)	6.56% (active)
Oc1ccccc1N=Cc1ccccc1	89.9% (inactive)
CN(C)c1ccc2cc3c(cc2c1)Oc1ccccc1N3.[Cl][Zn][Cl]	78.7% (inactive)
Oc1ccc(Nc2ccc3ccccc3c2)cc1	67.5% (inactive)
Nc1nc(N)c2cc(Sc3cccc(C(F)(F)F)c3)ccc2n1	19.2% (inactive)
CC1C(c2ccccc2)OCCN1C(=S)Nc1ccc(S(=O)(=O)N2CCCCC2)cc1 (stereo not given)	93% (inactive)
Cc1cccc2c(N)c3ccccc3nc12	-17.6% (active)
OC(c1cc2ccc(C(F)(F)F)cc2c2cc(C(F)(F)F)ccc12)C1CCCCN1 (stereo not given)	-100% (active)
O=C1C(=O)c2cc([N+](=O)[O-])ccc2-c2ccccc21	-81.5% (active)
Cc1c(O)ccc(SC#N)c1C	101% (inactive)
O=C1/C(=C/c2ccccc2)CCC/C1=C\c1ccccc1	66.2% (inactive)
C(=N\Nc1ccc2ccccc2n1)/c1ccccn1	10.1% (inactive)
COc1cccc2c1C(=O)c1c(O)c3c(c(O)c1C2=O)C[C@@](O)(C(=O)CO)C[C@@H]3OC1CC(OC(C)=O)C(OC(C)=O)C(C)O1 (stereo not given in full)	-42.9% (active)
COc1ccc(/C=C2/C(=O)ON=C2C)cc1	98.6% (inactive)
CCCCOS(=O)(=O)c1ccccc1	104% (inactive)
CN(C)c1ccc(/C=C/c2sc3ccc4ccccc4c3[n+]2C)cc1	-51.2% (active)
COc1ccc2c(c1OC)OCC(CN(C)C)C2=O (stereo not given)	103% (inactive)
O=C1C=CC(=O)N1C1CCCCCCCCCCC1	91.6% (inactive)
CN1CCC(c2ccccc2)(c2ccccc2)C(=O)C1	91.3% (inactive)
